The list is not random: actives were taken first. Their share in the collection is about 2.5%.
HSF1 activator: HSF-1 activators, primary screen, NIH3T3-HGL cells, MG132 stress, luminescence, single point. NIH3T3-HGL HSF-1 luciferase reporter, 8 h; 100% = twice DMSO control signal. activation, % at 9 µM. 1.7% of 300,000 active;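 active = mean replicate activation of at least 50% with a set share of replicates each reaching 50%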;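 also: 0% = median of the neutral control wells and 100% = twice that signal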
NPR2 activator: human GC-B receptor activators, primary screen, HEK293 GC-B cells, cGMP TR-FRET, EC30 CNP; Atrial natriuretic peptide receptor 2 (Homo sapiens), P20594; 0% at EC30 CNP, 100% saturating CNP; activation, % at 10 µM; 0.11% of 370,000 active;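 active = activation at 10 µM reaching about 35% in either raw or pattern-adjusted values, limit read from the data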
Dyrk1A ADPGlo: rat Dyrk1A kinase inhibitors, primary screen, biochemical, single point, plate reader | ADP-Glo luminescence, NFATc1 peptide | inhibition, % at 12.5 µM | 0.43% of 310,000 active; in the data active = inhibition above about 50%;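 also: plate controls were vehicle with enzyme for no effect and no enzyme for full effect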
aDG glyco act: activators of alpha-DG glycosylation, primary screen, uHTS, Pro5-aDG cells, AlphaScreen | alpha-DG glycosylation AlphaScreen (IIH6); 0% Pro5, 100% B10-LARGE cell signal | activation, % at 10 µM | 0.22% of 360,000 active;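 active = activation of at least 8% versus controls, or a plate z-score of at least 8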;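 also: Pro5 are CHO cells carrying HIG-tagged alpha-DG that lacks glycosylation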
HSF1 inh: HSF1 inhibitors in luciferase reporter cells, primary screen, cell-based, NIH3T3, luminescence. activity change, negative = inhibition, % at 7.5 µM (by protocol). NIH3T3-HGL HSE-luciferase, MG132-induced, luminescence 8 h; hits give low values. 0.77% of 300,000 active;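 active = more than half of replicate wells show activity change below -50%, luminescence cut by over half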;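 also: luciferase reports HSF-1 transcriptional activity via heat shock element; 0% = median of DMSO wells and -100% = zero luminescence signal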
NPR1 activator: GC-A stimulated cGMP production enhancers – HEK293 GC-A cells, cGMP TR-FRET, EC30 ANP, primary screen; Atrial natriuretic peptide receptor 1 (Homo sapiens), P16066; 0% at EC30 ANP, 100% saturating ANP; activation, % at 10 µM; 0.14% of 370,000 active; AID 1671463, 2021; in the data active = activation above about 40%
Target sequence (P16066 whole entry, looked up): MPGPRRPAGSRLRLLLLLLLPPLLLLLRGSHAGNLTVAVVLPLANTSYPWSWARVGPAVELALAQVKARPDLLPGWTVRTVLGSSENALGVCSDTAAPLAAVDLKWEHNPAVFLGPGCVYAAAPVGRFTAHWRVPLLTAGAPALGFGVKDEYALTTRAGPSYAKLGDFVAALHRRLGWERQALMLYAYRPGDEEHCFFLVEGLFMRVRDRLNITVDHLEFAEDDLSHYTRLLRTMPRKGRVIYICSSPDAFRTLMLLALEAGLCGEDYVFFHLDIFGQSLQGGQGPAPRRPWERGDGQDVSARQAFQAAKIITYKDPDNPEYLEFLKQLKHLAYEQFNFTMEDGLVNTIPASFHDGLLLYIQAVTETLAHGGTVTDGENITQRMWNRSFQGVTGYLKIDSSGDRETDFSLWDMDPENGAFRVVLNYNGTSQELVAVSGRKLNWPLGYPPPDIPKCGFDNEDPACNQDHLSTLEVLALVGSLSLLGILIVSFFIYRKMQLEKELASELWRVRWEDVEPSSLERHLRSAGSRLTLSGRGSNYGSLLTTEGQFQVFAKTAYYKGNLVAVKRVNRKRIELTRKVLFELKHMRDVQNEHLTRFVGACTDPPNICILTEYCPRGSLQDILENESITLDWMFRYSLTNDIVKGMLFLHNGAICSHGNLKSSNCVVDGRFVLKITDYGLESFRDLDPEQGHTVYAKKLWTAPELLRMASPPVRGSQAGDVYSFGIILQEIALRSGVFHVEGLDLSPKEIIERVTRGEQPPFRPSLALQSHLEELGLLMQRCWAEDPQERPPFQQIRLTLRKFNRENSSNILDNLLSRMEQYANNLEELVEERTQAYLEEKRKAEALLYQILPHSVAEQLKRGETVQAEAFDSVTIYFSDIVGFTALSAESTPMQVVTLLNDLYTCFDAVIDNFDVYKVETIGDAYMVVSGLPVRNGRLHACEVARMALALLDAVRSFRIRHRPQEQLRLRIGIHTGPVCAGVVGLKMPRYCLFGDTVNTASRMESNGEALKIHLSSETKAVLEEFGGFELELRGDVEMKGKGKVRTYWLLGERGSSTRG
Starred values were filed as active, the others as inactive.

How did Cc1ccc(-c2nc(C=Nc3ccc(O)cc3)c(O)o2)cc1 do in these assays?
NPR2 activator: -7; Dyrk1A ADPGlo: 0; aDG glyco act: 0; NPR1 activator: 12

What do the screens show for `CC12c3ccccc3C(c3ccccc31)C1C(=O)N(Cc3cccnc3)C(=O)[C@H]12` (stereo partly specified)?
HSF1 activator: 70*; NPR2 activator: 1; Dyrk1A ADPGlo: -3; aDG glyco act: 0; HSF1 inh: 29; NPR1 activator: -11

What do the screens show for `Cc1ccc(N2C(=O)CC(NNc3nc4ccccc4s3)C2=O)cc1C` (stereo unspecified)?
HSF1 activator: inconclusive; NPR2 activator: -4; Dyrk1A ADPGlo: -1; aDG glyco act: 0; HSF1 inh: 53; NPR1 activator: 1

Results for Cc1ccc(C(=O)Nc2ccccc2Sc2ccccc2)cc1 ?
HSF1 activator: 57*; NPR2 activator: 4; Dyrk1A ADPGlo: 1; aDG glyco act: 0; HSF1 inh: 36; NPR1 activator: -1

Results for N#C/C(=C\c1ccc(Cl)cc1)c1nc2ncccc2[nH]1 ?
HSF1 activator: 54*; NPR2 activator: -18; Dyrk1A ADPGlo: 4; aDG glyco act: 0; HSF1 inh: 20; NPR1 activator: -3

What do the screens show for `C/C(=N\NC(=O)c1cc2ccccc2cc1O)c1ccc(C)o1`?
HSF1 activator: 25; NPR2 activator: -5; Dyrk1A ADPGlo: 12; aDG glyco act: 0; HSF1 inh: 45; NPR1 activator: 7

What do the screens show for `CN(Cc1ccccc1)C(=O)CCC1CCN(C(=O)CCC(F)(F)F)CC1`?
HSF1 activator: 38; NPR2 activator: 5; Dyrk1A ADPGlo: 4; aDG glyco act: 0; HSF1 inh: 12; NPR1 activator: 4

What do the screens show for `C#CCN1C(=O)S/C(=C/c2cc(C)n(CC)c2C)C1=O`?
HSF1 activator: 58*; NPR2 activator: -1; Dyrk1A ADPGlo: 1; aDG glyco act: 0; HSF1 inh: 7; NPR1 activator: 6

What do the screens show for `O=c1cc(-c2c(F)c(F)c(F)c(F)c2F)oc2c(F)c(F)c(F)c(F)c12`?
HSF1 activator: -95; HSF1 inh: -94*

What do the screens show for `CCOc1ncccc1C(=O)OCc1ccc([N+](=O)[O-])cc1`?
HSF1 activator: 7; NPR2 activator: 6; Dyrk1A ADPGlo: 0; aDG glyco act: 0; HSF1 inh: 1; NPR1 activator: 2

Results for O=C(O)CCS(=O)(=O)c1nc(-c2cccs2)cc(C(F)(F)F)n1 ?
HSF1 activator: 33; NPR2 activator: 3; Dyrk1A ADPGlo: 8; aDG glyco act: 0; HSF1 inh: 14; NPR1 activator: 2

Results for CCC(=O)Nc1c(S(=O)(=O)c2ccccc2)c2nc3ccccc3nc2n1C(C)c1ccccc1 (stereo unspecified) ?
HSF1 activator: 83*; NPR2 activator: -4; Dyrk1A ADPGlo: -2; aDG glyco act: 0; HSF1 inh: 41; NPR1 activator: -9

What do the screens show for `COc1cccc(C(=O)O/N=C(\N)c2ccc([N+](=O)[O-])cc2)c1`?
HSF1 activator: 59*; NPR2 activator: -3; Dyrk1A ADPGlo: -2; aDG glyco act: 0; HSF1 inh: 28; NPR1 activator: 5

Results for O=Nc1c(O)c2ccccc2c2ccccc12 ?
HSF1 activator: -14; NPR2 activator: -2; Dyrk1A ADPGlo: 54*; aDG glyco act: 2; HSF1 inh: -12; NPR1 activator: 0

What do the screens show for `CC(NC(=O)C12CC3CC(CC(O)(C3)C1)C2)c1ccc(Cl)cc1Cl` (stereo unspecified)?
HSF1 activator: -9; NPR2 activator: 2; Dyrk1A ADPGlo: 3; aDG glyco act: 0; HSF1 inh: -5; NPR1 activator: 4

How did CCC(Oc1ccccc1)C(=O)Nc1ccc(S(=O)(=O)N2CCOCC2)cc1 (stereo unspecified) do in these assays?
HSF1 activator: -10; NPR2 activator: 2; Dyrk1A ADPGlo: 5; aDG glyco act: 0; HSF1 inh: 8; NPR1 activator: 1
